Our source for the growth values is PubChem BioAssay (NCI).

Compounds without any hit were thinned out: in the full panel of roughly 83,000, 20% have a hit.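 Percent growth is the endpoint: 0 to 100 indicates growth inhibition (40 means 60% inhibition), 0 means no net growth, and negative values indicate cell death.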 The source made the active and inactive calls.

The assay concerns PC-3 prostate. The assay can be described thus: NCI-60 one-dose screen, 48 h (100 = growth as untreated, 0 = no growth, -100 = all killed). To be noted: 10 µM unless noted. The procedure:
Growth inhibition of the PC-3 human tumor cell line is measured as a screen for anti-cancer activity. Cells are grown in 96 well plates and exposed to the test compound for 48 hours. Compounds are tested at a single concentration, which is 10^-5 M for most compounds. The reported endpoint is percent growth (GI% or GIPRCNT), where numbers from 0 - 100% represent growth inhibition, and numbers from -100% - 0 represent cell death. For example, a value of 40 represents 60% growth inhibition. A value of 0 means no net growth occurred over the course of the experiment. A value of -40 indicates 40% of cells at the beginning of the experiment died by the end of the experiment. A value of -100 means all cells are dead at the end of the experiment.
NCI-60 Human Tumor Cell Lines Screen was performed using the standard one-dose NCI protocol, which is described in more detail at https://dtp.cancer.gov/discovery_development/nci-60/default.htm.
Compounds with GIPRCNT values below 10 were considered active. Activity score was based on GIPRCNT using the following formula: […]
Score is 0 for GIPRCNT values of 100 or above, 50 for GIPRCNT values of 0, and 100 for GIPRCNT values of -100.
For `Cc1ccc(-c2c3c(N)c4c(nc3nc3c2c(C)nn3-c2ccccc2)CCC4)cc1`, the growth is 91.1% (inactive).
To `COc1ccc(CNC(=O)c2c(C)n([O-])c3ccc(OC)cc3[n+]2=O)cc1` belongs 80.5% (inactive); to `O=C(Nc1ccc2c(c1)C(=O)c1ccccc1-2)c1ccccc1`, 92.9% (inactive).
As for `O=C1/C(=C/c2ccccc2O)C(=S)SN1Cc1ccco1`, the growth is 93.3% (inactive).
To `COC(=O)Nc1ccc2ccc3c(NC(=O)OC)ccc4ccc1c2c43` (tested in a mixture with another compound) belongs 48.4% (inactive).
Turning to `COP(=O)(OC)C(c1ccc(O)cc1)(c1ccc(O)cc1)c1ccc(O)cc1`, the growth was 92.8% (inactive).
The value for `Cc1cc(Cl)ccc1Nc1nc(C(F)(F)F)ccc1C(=O)N/N=C/c1ccc(Cl)cc1` was -2.59% (active).
Regarding `COc1cnc2c(c1)C(=O)c1c-2n(CCCN2CCOCC2)c(=O)c2cc(F)ccc12`, the growth was 12.1% (inactive).
The value for `C=C1CC[C@@H]2[C@](C)(COC(C)=O)[C@H](OC(C)=O)CC[C@@]2(C)[C@@H]1CC(NCc1ccccc1)C1=CCOC1=O` (stereo not given in full) was 10.1% (inactive); that for `O=C(CNC(=O)c1cccc2ccccc12)Nc1ccccc1Oc1ccc(O)cc1` was 31.1% [5 µM] (inactive).
The value for `O=C1/C(=C/c2ccc(F)cc2)Cc2ccccc21` was 97.8% (inactive).
Take `COc1cc(-c2nnc(-c3nc(-c4cc(OC)c(OC)c(OC)c4)n4ccccc34)o2)ccc1N`: the growth is 69% (inactive).
To `COc1cc(/C=C\C(C)=N\Nc2ccccc2)ccc1O` belongs 67.2% (inactive); to `O=Cc1ccccc1C(=O)O`, 96.1% (inactive); to `CCSc1nc(-c2ccco2)n2nc(-c3ccco3)cc2n1`, 95.7% (inactive).
To `CO[C@H]1/C=C/O[C@@]2(C)Oc3c(C)c(O)c4c(O)c(c(/C=N/N5C(C)CN(Cc6ccc(C#N)cc6)CC5C)c(O)c4c3C2=O)NC(=O)/C(C)=C\C=C\[C@H](C)[C@H](O)[C@@H](C)[C@@H](O)[C@@H](C)[C@H](OC(C)=O)[C@@H]1C` (stereo not given in full) belongs 13.1% (inactive); to `COc1ccc2nc(N/N=C(\C)c3ccccn3)cc(C)c2c1`, 12.9% (inactive).
With `O=[N+]([O-])c1ccc(NS(=O)(=O)c2ccc(Cl)c(Cl)c2)cc1`, the growth is 66.5% (inactive).
The value for `O=c1[nH]cc(Nc2cc(Cl)c3nonc3c2[N+](=O)[O-])c(=O)[nH]1` was 92.9% (inactive); that for `O=C(Nc1ccc(Cl)cc1)Nc1nc2ccc(OC(F)(F)F)cc2o1` was 44.7% (inactive); that for `FC(F)(F)c1cc(-c2nnc3n2N=C(N2CCCC2)CS3)cc(C(F)(F)F)c1` was 84.2% (inactive).
The value for `Nc1nc(Nc2ccccc2SSc2ccccc2Nc2nc(N)nc(C(Cl)(Cl)Cl)n2)nc(C(Cl)(Cl)Cl)n1` was 44.3% (inactive); that for `CCc1ccc(-c2nc(SCC(=O)NC3CCCCC3)n[nH]2)cc1` was 77.1% (inactive); that for `O=C1CSC(c2ccccc2O)N1c1nnc(Cn2ccnc2)o1` (stereo not given) was 64.6% (inactive).
To `CCN1CC2=C(Nc3nc(SC)[nH]c(=O)c3C2c2cc(OC)c(OC)c(OC)c2)/C(=C/c2cc(OC)c(OC)c(OC)c2)C1` (stereo not given) belongs 92.2% (inactive); to `CCNCCCn1c2c(c3ccc(F)cc3c1=O)C(=O)c1cc(OC)cnc1-2`, -3.56% (active); to `O=C(Nc1cccc(Cl)c1)Nc1cccc(Cl)c1`, 26.8% (inactive).
Turning to `O=CNc1ccc2c(c1)Cc1cc([N+](=O)[O-])ccc1-2`, the growth was 32.3% (inactive).
The value for `CCOC(CNCc1cc(C)c2[nH]c3ccccc3c2c1C)OCC` was 58.6% (inactive); that for `CCCn1c(N)c(C(=O)CNc2ccc(I)cc2)c(=O)[nH]c1=O` was 60.9% (inactive); that for `Cc1[nH]ccc2cc3nc4ccccc4c3cc12` was 33.4% (inactive).
For the molecule `CCN(CC)CCNCC(=O)Oc1ccc(/C=C/C(=O)CC(=O)/C=C/c2ccc(OC(=O)CNCCN(CC)CC)c(OC)c2)cc1OC`, the growth was 14.4% (inactive).
Regarding `O=C(c1ccccc1)c1ccc(Oc2ccc([N+](=O)[O-])cc2[N+](=O)[O-])cc1`, the growth is 75.4% (inactive).
The value for `c1ccc(-c2n(Cc3ccc4ccccc4c3)cc[n+]2Cc2ccc3ccccc3c2)cc1` was -58.8% (active); that for `COc1ccc(-c2nnc3c4[nH]cnc4ncn23)c(OC)c1` was 40.7% (inactive).
To `COC(=O)c1c(NC(=O)CSc2nnnn2-c2ccc(OC)cc2)sc(C)c1C` belongs 85% (inactive); to `CSc1nc(-c2ccc(O)cc2O)c2c(=O)[nH]c(Nc3ccc(S(=O)(=O)Nc4nc(C)cc(C)n4)cc3)nc2n1`, 88% (inactive).
To `CC1Cc2ccccc2N1C(=O)c1ccc(C(=O)c2ccccc2)cc1` (stereo not given) belongs 97% (inactive); to `Clc1ccc2nc(CI)c(CI)nc2c1`, 84.8% (inactive); to `CCOC(=O)CCN(c1c(Cl)ssc1=O)C(C)C`, 101% (inactive).
